Bioassay records as filed in PubChem BioAssay.
miR-122 inh – activators of miR-122 sensor in Huh7 cells | Huh7 psiCHECK-miR122 Renilla luciferase sensor, 48 h | activation, % at 12.5 µM | 0.14% of 340,000 active;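 active means mean activation of 30% or more, with every replicate also reaching 30%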;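 further: 0% = median of neutral control wells and 100% = median of positive control wells; higher luciferase signal means stronger suppression of miR-122 activity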
* = called active by the depositor. This is one part of a sample in which hits are shown more often than they occur.

SMILES	miR-122 inh
C[C@H](CO)N1C[C@H](C)[C@@H](CN(C)C(=O)Nc2ccc(F)cc2)Oc2cc(C#CC3(O)CCCC3)ccc2S1(=O)=O	-30
COCC#Cc1cnc2c(c1)C(=O)N([C@H](C)CO)C[C@@H](C)[C@@H](CN(C)C(=O)Nc1ccc(OC)cc1)O2	0
CCCNC(=O)N(C)C[C@H]1Oc2ncc(/C=C/c3ccccc3)cc2C(=O)N([C@@H](C)CO)C[C@@H]1C	0
CO[C@@H]1CN(C)C(=O)c2cc(NC(=O)Cc3ccccc3)ccc2OC[C@H](C)N(C)C[C@H]1C	0
CN1C(=O)c2cc(NC(=O)c3cccs3)ccc2OC[C@H]2O[C@H](CC(=O)NCC(F)(F)F)CC[C@H]21	50*
C=CCNC(=S)NNC(=O)Cn1c(-c2ccccc2)cc(=O)n2ncnc12	34*
C[C@H]1CN([C@@H](C)CO)C(=O)c2cc(C#CCc3ccccc3)cnc2O[C@@H]1CN(C)C(=O)C1CCCCC1	-1
COc1ccc(C(=O)Nc2ccc3c(c2)OC[C@@H](C)N(C)C[C@H](C)[C@H](OC)CN(C)C3=O)cc1	-5
C[C@H]1CN([C@@H](C)CO)S(=O)(=O)c2ccc(-c3cncnc3)cc2O[C@H]1CN(C)Cc1ccccc1	-5
C[C@H](CO)N1C[C@H](C)[C@@H](CN(C)Cc2ccc(Oc3ccccc3)cc2)Oc2c(NC(=O)C3CCOCC3)cccc2C1=O	-100
COc1ccccc1-c1ccc2c(c1)O[C@H](CN(C)S(=O)(=O)c1ccc(C)cc1)[C@H](C)CN([C@@H](C)CO)S2(=O)=O	-33
C[C@H](CO)N1C[C@H](C)[C@H](CN(C)C)Oc2cc(-c3ccc(C(=O)N(C)C)cc3)ccc2S1(=O)=O	2
COc1cccc(-c2cnc3c(c2)C(=O)N([C@H](C)CO)C[C@H](C)[C@@H](CN(C)Cc2ccccc2)O3)c1	4
CCn1c(Cl)c(C=O)s/c1=N\S(=O)(=O)c1ccccc1	72*
C[C@@H]1CN([C@H](C)CO)C(=O)c2cc(C#CC3(O)CCCC3)cnc2O[C@@H]1CN(C)C(=O)CN(C)C	6
CCCC#Cc1ccc2c(c1)O[C@@H](CN(C)S(C)(=O)=O)[C@@H](C)CN([C@@H](C)CO)S2(=O)=O	8
C[C@@H]1CN([C@@H](C)CO)S(=O)(=O)c2ccc(C3=CCCCC3)cc2O[C@@H]1CN(C)C(=O)Cc1ccncc1	48*
C[C@H]1CN([C@@H](C)CO)S(=O)(=O)c2ccc(C#Cc3ccccc3)cc2O[C@@H]1CN(C)C(=O)Nc1ccccc1	-29
Cc1ccccc1NC(=O)Nc1ccc2c(c1)C(=O)N(C)[C@H]1CC[C@@H](CC(=O)NCC3CC3)O[C@H]1CO2	-218
O=C(OCc1ccccc1Cl)c1ccccc1C(=O)c1ccccc1	-137
CN1C(=O)c2cc(NS(=O)(=O)c3ccc(Cl)cc3)ccc2OC[C@H]2O[C@H](CC(=O)N3CCc4ccccc4C3)CC[C@@H]21	33*
O=C(Nc1ccccc1)c1cc([N+](=O)[O-])ccc1NC1CCCCC1	-123
C[C@@H]1CN([C@H](C)CO)S(=O)(=O)c2ccc(C#C[C@@H](C)O)cc2O[C@@H]1CN(C)C(=O)Cc1ccccn1	-4
CCCNC(=O)N(C)C[C@H]1Oc2ncc(C#CCC3CCCC3)cc2C(=O)N([C@@H](C)CO)C[C@H]1C	5
Cc1ccc(-c2nc(C(Cl)Cl)c3ccccc3n2)cc1	61*
SMILES	miR-122 inh
CCC(=O)Nc1ccc2c(c1)C(=O)N(C)C[C@H](OC)[C@H](C)CN(C(C)=O)[C@@H](C)CO2	0
C[C@@H]1CCCCO[C@H](CN(C)CC2CCCCC2)[C@H](C)CN([C@@H](C)CO)C(=O)c2cc(NC(=O)Nc3ccc(C(F)(F)F)cc3)ccc2O1	32*
C[C@@H]1CN([C@H](C)CO)S(=O)(=O)c2ccc(C#Cc3ccccn3)cc2O[C@H]1CN(C)Cc1ccc(F)cc1	-1
C[C@@H]1CN([C@H](C)CO)S(=O)(=O)c2ccc(C#Cc3ccccc3)cc2O[C@H]1CN(C)C(=O)Nc1ccccc1	-1
CC(=O)N(C)C[C@@H]1[C@@H](c2ccc(-c3cccc(C#N)c3)cc2)[C@H](CO)N1C(C)=O	92*
C[C@H](O)C#Cc1ccc2c(c1)O[C@H](CN(C)C(=O)c1ccncc1)[C@@H](C)CN([C@@H](C)CO)S2(=O)=O	-2
COCC#Cc1ccc2c(c1)O[C@H](CN(C)C(=O)C1CCCCC1)[C@H](C)CN([C@@H](C)CO)S2(=O)=O	-10
Cc1ccc(-n2ncc(C(=O)Nc3cc(Cl)ccc3C)c2C2CCNCC2)cc1C	36*
COc1ccc(Cn2c(SCc3ccccc3C)nc3cc(OC)c(OC)cc3c2=N)cc1	62*
C[C@@H]1CN([C@@H](C)CO)C(=O)c2cc(-c3ccncc3)cnc2O[C@@H]1CN(C)C(=O)Cc1ccccn1	0
CCCNC(=O)N(C)C[C@@H]1Oc2cc(C#CC(C)C)ccc2S(=O)(=O)N([C@H](C)CO)C[C@@H]1C	-9
Cc1ccc(-c2cnc3c(c2)C(=O)N([C@H](C)CO)C[C@@H](C)[C@@H](CN(C)C(=O)Cc2cccnc2)O3)cc1	1
C[C@H](CO)N1C[C@H](C)[C@@H](CN(C)Cc2ccccc2)Oc2ncc(-c3cccc(C#N)c3)cc2C1=O	11
COc1ccccc1-c1cnc2c(c1)C(=O)N([C@H](C)CO)C[C@H](C)[C@@H](CN(C)C(=O)c1ccccc1)O2	-14
COCC(=O)N(C)C[C@H]1Oc2cc(C#CC3CC3)ccc2S(=O)(=O)N([C@H](C)CO)C[C@H]1C	10
CC(=O)NC(c1ccc(C)cc1)c1cc(Cl)c2cccnc2c1O (stereo not drawn)	31*
CC(C)CC#Cc1ccc2c(c1)O[C@@H](CN(C)C(=O)NC1CCCC1)[C@H](C)CN([C@H](C)CO)S2(=O)=O	-24
Cc1ccc(OCC(O)Cn2c(=N)n(Cc3ccccc3)c3ccccc32)cc1 (stereo not drawn)	90*
C[C@H]1CN([C@@H](C)CO)S(=O)(=O)c2ccc(C#CC3CCCC3)cc2O[C@H]1CN(C)CC1CC1	0
COc1ccc(-c2cnc3c(c2)C(=O)N([C@H](C)CO)C[C@@H](C)[C@@H](CN(C)Cc2ccccn2)O3)cc1	1
CN(Cc1ccccc1)S(=O)(=O)c1ccc(NC(=S)NC(=O)C2CCCC2)cc1	-124
CCC(=O)N(C)C[C@@H]1Oc2cc(C#C[C@@H](C)O)ccc2S(=O)(=O)N([C@@H](C)CO)C[C@H]1C	4
CCS(=O)(=O)Nc1ccc2c(c1)C(=O)N(C)C[C@H](OC)[C@@H](C)CN[C@@H](C)CO2	-3
C[C@@H]1CN([C@@H](C)CO)C(=O)c2cc(-c3cccc(F)c3)cnc2O[C@H]1CN(C)C(=O)Nc1ccccc1F	0
CCCNC(=O)N(C)C[C@@H]1Oc2ncc(/C=C/c3ccccc3)cc2C(=O)N([C@@H](C)CO)C[C@H]1C	4
CCCCCOC(=O)c1[nH]c2c(c1C)C(=O)CC(c1ccco1)C2 (stereo not drawn)	-121
CCOc1ccc2nc(NS(=O)(=O)c3cccs3)sc2c1	34*
C[C@H]1CN([C@@H](C)CO)C(=O)c2cc(Br)cnc2O[C@H]1CN(C)Cc1ccccn1	3
COc1ccc(NC(=O)N(C)C[C@@H]2Oc3ncc(-c4cc5ccccc5o4)cc3C(=O)N([C@H](C)CO)C[C@@H]2C)cc1	8
